Several values for one entry are separate records, joined by “and”; a condition that tells them apart may be missing. Equal entries are not always repeated.

In the first assay the test system is DIPGX29 (H3.3 K27M diffuse intrinsic pontine glioma line). Kind of assay: growth inhibition (% activity, log2 RLU normalised to DMSO / staurosporine); higher = more growth inhibition. The conditions noted are these: 33 µM. Put shortly: (§1)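 Cells (pHGG lines and H9-derived neural stem cells) were plated on Geltrex-coated 384-well plates and exposed to approved drugs at a single final concentration of about 33 μM, in triplicate, for 7 days at 37 °C, 5% CO2. Log2-transformed CellTiter-Glo luminescence was normalised per plate to % activity between solvent and positive control wells, and the growth-inhibition value is the median over replicates.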
As for `NC[C@H]1O[C@H](O[C@H]2[C@H](O)[C@@H](O[C@H]3O[C@H](CO)[C@@H](O)[C@H](N)[C@H]3O)[C@H](N)C[C@@H]2N)[C@H](N)C[C@@H]1O`, the growth inhibition is -1.1%.
Still for that read-out and setting: the figure for `CN[C@@H]1[C@H](O[C@H]2[C@H](O[C@H]3[C@H](O)[C@@H](O)[C@H](N=C(N)N)[C@@H](O)[C@@H]3N=C(N)N)O[C@@H](C)[C@]2(O)C=O)O[C@@H](CO)[C@H](O)[C@H]1O` is 0.0944%; for `CN1C[C@@H]2C[C@H]1CN2c1cc2c(cc1F)c(=O)c(C(=O)O)cn2C1CC1` it is 2.67%; for `O=C1C(=O)c2ccccc2C(O)=C1C1CCC(c2ccc(Cl)cc2)CC1` (stereo not drawn) it is 1.86%.
Same read-out and setting: then `CCN(CC)C(=O)/C(C#N)=C/c1cc(O)c(O)c([N+](=O)[O-])c1`, with -0.0111%; and `CCOC(=O)C1=C(C)NC(C)=C(C(=O)OC)C1c1cccc(Cl)c1Cl` (stereo not drawn), with 2.2%.
The same measure, in the same setting: the figure for `CCCCCCCCCC(=O)N[C@@H](Cc1c[nH]c2ccccc12)C(=O)N[C@@H](CC(N)=O)C(=O)N[C@@H](CC(=O)O)C(=O)N[C@@H]1C(=O)NCC(=O)N[C@@H](CCCN)C(=O)N[C@@H](CC(=O)O)C(=O)N[C@H](C)C(=O)N[C@@H](CC(=O)O)C(=O)NCC(=O)N[C@H](CO)C(=O)N[C@@H]([C@H](C)CC(=O)O)C(=O)N[C@@H](CC(=O)c2ccccc2N)C(=O)O[C@@H]1C` is -2.71%; for `CC(=O)Oc1cc2c(s1)CCN(C(C(=O)C1CC1)c1ccccc1F)C2` (stereo not drawn) it is 0.962%.
On to `Cc1[nH]c(=O)c(C#N)cc1-c1ccncc1`, for which the growth inhibition turned out to be 1.05%.
On the same count and under the same terms, the figure for `CC[N+](CC)(CC)CCOc1cccc(OCC[N+](CC)(CC)CC)c1OCC[N+](CC)(CC)CC` is 2.95%.
Still for that read-out and setting: then `CN1CCN2c3ccccc3Cc3ccccc3C2C1` (stereo not drawn), with 1.33%.
Still for that read-out and setting: then `Cc1cn([C@@H]2C[C@@H](O)[C@H](CO)O2)c(=O)[nH]c1=O`, with 0.778%.
With `Nc1ccc(C(=O)NCC(=O)O)cc1`, the growth inhibition is -0.487%.
On the same count and under the same terms, then `CNC(=C[N+](=O)[O-])NCCSCc1ccc(CN(C)C)o1`, with 2.69%; and `COC1C(O)CC(=O)OC(C)CC=CC=CC(OC2CCC(N(C)C)C(C)O2)C(C)CC(CC=O)C1OC1OC(C)C(OC2CC(C)(O)C(O)C(C)O2)C(N(C)C)C1O` (stereo not drawn), with 0.981%.
Consider `Cc1c(Cl)cccc1Nc1ccccc1C(=O)O`, for which the growth inhibition came to 1.71%.
On to `CC(=O)OCC(=O)[C@@]12OC(C)(C)O[C@@H]1C[C@H]1[C@@H]3C[C@H](F)C4=CC(=O)C=C[C@]4(C)[C@@]3(F)[C@@H](O)C[C@@]12C`, for which the growth inhibition was 0.7%.
Same read-out and setting: then `O=C1N=C(O)NC1(c1ccccc1)c1ccccc1`, with 0.482% and -0.485%.
The same measure, in the same setting: then `CC[C@H](C)C(=O)O[C@H]1C[C@H](O)C=C2C=C[C@H](C)[C@H](CC[C@@H](O)C[C@@H](O)CC(=O)O)[C@H]21`, with 1.52%; and `C=C[C@]1(C)C[C@@H](OC(=O)CSC(C)(C)CNC(=O)[C@H](N)C(C)C)[C@]2(C)[C@H](C)CC[C@]3(CCC(=O)[C@H]32)[C@@H](C)[C@@H]1O`, with 2.79%; and `N=C(N)c1ccc2cc(OC(=O)c3ccc(N=C(N)N)cc3)ccc2c1`, with -0.193%.
As to `CCC(=O)NCC[C@@H]1CCc2ccc3c(c21)CCO3`, the growth inhibition is -0.665%.
Still for that read-out and setting: then `OCC(O)CN1CCN(c2ccccc2)CC1` (stereo not drawn), with -2.77%; and `CNC(=O)c1cc(Oc2ccc(NC(=O)Nc3ccc(Cl)c(C(F)(F)F)c3)c(F)c2)ccn1`, with 4.67%; and `CCn1cc(C(=O)O)c(=O)c2cnc(N3CCCC3)nc21`, with -2.15%.
Turning to `Cc1c(-c2ccc(O)cc2)n(Cc2ccc(OCCN3CCCCCC3)cc2)c2ccc(O)cc12`, the growth inhibition was determined as 22.4%.
Consider `Nc1nc2n[nH]nc2c(=O)[nH]1`, for which the growth inhibition was found to be 14.5%.
Same read-out and setting: then `CCC(C)C1OC2(CCC1C)CC1CC(CC=C(C)C(OC3CC(OC)C(OC4CC(OC)C(O)C(C)O4)C(C)O3)C(C)C=CC=C3COC4C(O)C(C)=CC(C(=O)O1)C34O)O2` (stereo not drawn), with 3.13%; and `O=C([O-])[C@H](O)[C@@H](O)[C@H](O)[C@H](O)CO.[Na+]`, with 0.856%; and `CC(C(=O)O)c1ccc(C(=O)c2cccs2)cc1` (stereo not drawn), with -1.23%.
The same measure, in the same setting: then `COc1c2occc2cc2ccc(=O)oc12`, with -0.546%; and `C[C@@H]1CN(c2c(F)c(N)c3c(=O)c(C(=O)O)cn(C4CC4)c3c2F)C[C@H](C)N1`, with 0.694%; and `Cc1cc(=O)n(-c2ccccc2)n1C`, with -0.731%.
For the compound `NCCCCCC(=O)O`, the growth inhibition stood at 0.867%.
As for `Nc1nc2[nH]cc(CCc3ccc(C(=O)N[C@@H](CCC(=O)O)C(=O)O)cc3)c2c(=O)[nH]1`, the growth inhibition amounted to 1.3%.
Same read-out and setting: the figure for `Cc1onc(-c2ccccc2)c1C(=O)N[C@@H]1C(=O)N2[C@@H]1SC(C)(C)[C@@H]2C(=O)O` is -1.74%; for `Nc1cccc2c1CN(C1CCC(=O)NC1=O)C2=O` (stereo not drawn) it is 0.182%; for `COc1ccccc1N1CCN(CC(O)COc2cccc3ccccc23)CC1` (stereo not drawn) it is 0.825%.
The same measure, in the same setting: then `CC1CNc2c(cccc2S(=O)(=O)N[C@@H](CCCNC(=N)N)C(=O)N2CC[C@@H](C)C[C@@H]2C(=O)O)C1` (stereo partly drawn), with 0.0741%.

The test system of the next assay is DIPGX37 (H3.3 K27M diffuse intrinsic pontine glioma line). Described as above. The conditions noted are these: 33 µM. Put shortly: as §1
In the case of `NC[C@H]1O[C@H](O[C@H]2[C@H](O)[C@@H](O[C@H]3O[C@H](CO)[C@@H](O)[C@H](N)[C@H]3O)[C@H](N)C[C@@H]2N)[C@H](N)C[C@@H]1O`, the growth inhibition was -0.159%.
In the case of `CN[C@@H]1[C@H](O[C@H]2[C@H](O[C@H]3[C@H](O)[C@@H](O)[C@H](N=C(N)N)[C@@H](O)[C@@H]3N=C(N)N)O[C@@H](C)[C@]2(O)C=O)O[C@@H](CO)[C@H](O)[C@H]1O`, the growth inhibition was -5.46%.
On the same count and under the same terms, the figure for `CN1C[C@@H]2C[C@H]1CN2c1cc2c(cc1F)c(=O)c(C(=O)O)cn2C1CC1` is 1.22%.
The same measure, in the same setting: the figure for `O=C1C(=O)c2ccccc2C(O)=C1C1CCC(c2ccc(Cl)cc2)CC1` (stereo not drawn) is -1.09%.
Turning to `CCN(CC)C(=O)/C(C#N)=C/c1cc(O)c(O)c([N+](=O)[O-])c1`, the growth inhibition was 1.83%.
On to `CCOC(=O)C1=C(C)NC(C)=C(C(=O)OC)C1c1cccc(Cl)c1Cl` (stereo not drawn), for which the growth inhibition turned out to be 0.16%.
Consider `CCCCCCCCCC(=O)N[C@@H](Cc1c[nH]c2ccccc12)C(=O)N[C@@H](CC(N)=O)C(=O)N[C@@H](CC(=O)O)C(=O)N[C@@H]1C(=O)NCC(=O)N[C@@H](CCCN)C(=O)N[C@@H](CC(=O)O)C(=O)N[C@H](C)C(=O)N[C@@H](CC(=O)O)C(=O)NCC(=O)N[C@H](CO)C(=O)N[C@@H]([C@H](C)CC(=O)O)C(=O)N[C@@H](CC(=O)c2ccccc2N)C(=O)O[C@@H]1C`, for which the growth inhibition was -1.3%.
For `CC(=O)Oc1cc2c(s1)CCN(C(C(=O)C1CC1)c1ccccc1F)C2` (stereo not drawn), the growth inhibition is -2.57%.
Same read-out and setting: then `Cc1[nH]c(=O)c(C#N)cc1-c1ccncc1`, with 4.4%.
The same measure, in the same setting: the figure for `CC[N+](CC)(CC)CCOc1cccc(OCC[N+](CC)(CC)CC)c1OCC[N+](CC)(CC)CC` is 4.13%; for `CN1CCN2c3ccccc3Cc3ccccc3C2C1` (stereo not drawn) it is -0.487%; for `Cc1cn([C@@H]2C[C@@H](O)[C@H](CO)O2)c(=O)[nH]c1=O` it is -0.0219%.
Regarding `Nc1ccc(C(=O)NCC(=O)O)cc1`, the growth inhibition was -0.247%.
Still for that read-out and setting: the figure for `CNC(=C[N+](=O)[O-])NCCSCc1ccc(CN(C)C)o1` is 2.65%; for `COC1C(O)CC(=O)OC(C)CC=CC=CC(OC2CCC(N(C)C)C(C)O2)C(C)CC(CC=O)C1OC1OC(C)C(OC2CC(C)(O)C(O)C(C)O2)C(N(C)C)C1O` (stereo not drawn) it is 1.73%.
Take `Cc1c(Cl)cccc1Nc1ccccc1C(=O)O`: the growth inhibition was 2.72%.
For the compound `CC(=O)OCC(=O)[C@@]12OC(C)(C)O[C@@H]1C[C@H]1[C@@H]3C[C@H](F)C4=CC(=O)C=C[C@]4(C)[C@@]3(F)[C@@H](O)C[C@@]12C`, the growth inhibition came to 2.1%.
Still for that read-out and setting: the figure for `O=C1N=C(O)NC1(c1ccccc1)c1ccccc1` is 2.42% and 3.19%; for `CC[C@H](C)C(=O)O[C@H]1C[C@H](O)C=C2C=C[C@H](C)[C@H](CC[C@@H](O)C[C@@H](O)CC(=O)O)[C@H]21` it is -5.39%; for `C=C[C@]1(C)C[C@@H](OC(=O)CSC(C)(C)CNC(=O)[C@H](N)C(C)C)[C@]2(C)[C@H](C)CC[C@]3(CCC(=O)[C@H]32)[C@@H](C)[C@@H]1O` it is 0.213%.
Same read-out and setting: the figure for `N=C(N)c1ccc2cc(OC(=O)c3ccc(N=C(N)N)cc3)ccc2c1` is -3.07%.
With `CCC(=O)NCC[C@@H]1CCc2ccc3c(c21)CCO3`, the growth inhibition was -0.134%.
On to `OCC(O)CN1CCN(c2ccccc2)CC1` (stereo not drawn), for which the growth inhibition is -0.131%.
Same read-out and setting: then `CNC(=O)c1cc(Oc2ccc(NC(=O)Nc3ccc(Cl)c(C(F)(F)F)c3)c(F)c2)ccn1`, with 2.29%.
Take `CCn1cc(C(=O)O)c(=O)c2cnc(N3CCCC3)nc21`: the growth inhibition is -2.01%.
In the case of `Cc1c(-c2ccc(O)cc2)n(Cc2ccc(OCCN3CCCCCC3)cc2)c2ccc(O)cc12`, the growth inhibition is 0.0572%.
The same measure, in the same setting: then `Nc1nc2n[nH]nc2c(=O)[nH]1`, with 13.2%.
Still for that read-out and setting: then `CCC(C)C1OC2(CCC1C)CC1CC(CC=C(C)C(OC3CC(OC)C(OC4CC(OC)C(O)C(C)O4)C(C)O3)C(C)C=CC=C3COC4C(O)C(C)=CC(C(=O)O1)C34O)O2` (stereo not drawn), with 0.396%.
The same measure, in the same setting: then `O=C([O-])[C@H](O)[C@@H](O)[C@H](O)[C@H](O)CO.[Na+]`, with 4.24%.
Consider `CC(C(=O)O)c1ccc(C(=O)c2cccs2)cc1` (stereo not drawn), for which the growth inhibition was -0.791%.
On the same count and under the same terms, then `COc1c2occc2cc2ccc(=O)oc12`, with -5.42%; and `C[C@@H]1CN(c2c(F)c(N)c3c(=O)c(C(=O)O)cn(C4CC4)c3c2F)C[C@H](C)N1`, with 1.71%.
Same read-out and setting: then `Cc1cc(=O)n(-c2ccccc2)n1C`, with -0.447%; and `NCCCCCC(=O)O`, with 2.56%; and `Nc1nc2[nH]cc(CCc3ccc(C(=O)N[C@@H](CCC(=O)O)C(=O)O)cc3)c2c(=O)[nH]1`, with 1.02%.
On the same count and under the same terms, then `Cc1onc(-c2ccccc2)c1C(=O)N[C@@H]1C(=O)N2[C@@H]1SC(C)(C)[C@@H]2C(=O)O`, with -1.12%.
Turning to `Nc1cccc2c1CN(C1CCC(=O)NC1=O)C2=O` (stereo not drawn), the growth inhibition came to 0.237%.
Still for that read-out and setting: the figure for `COc1ccccc1N1CCN(CC(O)COc2cccc3ccccc23)CC1` (stereo not drawn) is 1.5%; for `CC1CNc2c(cccc2S(=O)(=O)N[C@@H](CCCNC(=N)N)C(=O)N2CC[C@@H](C)C[C@@H]2C(=O)O)C1` (stereo partly drawn) it is 1.59%.

(Values after the supplement of paper PMC8253809.)
